Experiment [1] in a line: circadian clock period modulators, cell-based, LOPAC library, luminescence reporter (AID 2774; call rule not given here;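 further: values are relative to mean of DMSO wells on each plate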). Particulars: circadian reporter cells, at 7 µM, actives lie on both sides.
Experiment [2] concerns Hepatitis C virus NS3 helicase. Nature of the experiment: HCV NS3 helicase inhibitors, primary screen, biochemical, fluorescence polarization, LOPAC1280 library (AID 687035; in the data active means inhibition above about 37%). Particulars: Purified HCV NS3 helicase, Cy5-dT15 ssDNA binding fluorescence polarization; stronger effect = higher value; concentration not given here.
The nature of experiment [3]: Cy5 fluorescence quenching or enhancement artefacts, artefact control for HCV NS3 helicase inhibitor project, biochemical, LOPAC1280 (AID 687037; call rule not given here). Particulars: Cy5-DNA-NS3h complex fluorescence interference counterscreen. On the technique in general: The purpose of a counterscreen is to sort out artefacts and off-target activity.
Experiment [4] is described as follows: growth inhibition of DIPG glioma cells, dose response, cell-based, SU-DIPG-IV, MIPE4.0, CellTiter-Glo, qHTS (AID 1347063; cut-off not given, nearly all actives have AC50 up to about 30 µM;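 further: compound exposure lasted 48 hours before the viability readout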). As to conditions: SU-DIPG-IV viability, CellTiter-Glo ATP luminescence. (In general: Cellular ATP, detected with luciferase, serves as a proxy for viable cell number.)
Experiment [5] can be described thus: viability loss in pontine glioma line – cell-based, SU-DIPG-XXV, MIPE5.0, CellTiter-Glo, qHTS, dose response (AID 1347065; cut-off not given, nearly all actives have AC50 up to about 26 µM;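 further: cells exposed to compound for 48 hours before ATP readout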). As to conditions: CellTiter-Glo ATP luminescence.
Experiment [6] can be described thus: SU-DIPG-VI glioma cell viability, MIPE4.0 library, CellTiter-Glo luminescence, qHTS (AID 1347066; cut-off not given, nearly all actives have AC50 up to about 30 µM;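 further: cells exposed to compound for 48 hours before readout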). Particulars: CellTiter-Glo ATP luminescence.
Experiment [7] is described as follows: JHH-DIPG-1 glioma cell viability, MIPE5.0 library, CellTiter-Glo luminescence, qHTS (AID 1347067; cut-off not given, nearly all actives have AC50 up to about 26 µM;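 further: cells exposed to compound for 48 hours before readout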). Particulars: JHH-DIPG-1 glioma viability, CellTiter-Glo ATP luminescence.
Experiment [8] is described as follows: sensitizers of A549 cells to miR-34 induction, primary screen, imaging, A549 dox-inducible miR-34, nuclei and caspase counts (AID 1347080;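 active means compounds whose cell count with miR-34 switched on is under 0.7 times the count with it off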). Particulars: A549 miR-34 inducible, Hoechst nuclei count, 48 h.
Experiment [9] can be described thus: inhibitors of Cryptococcus chitosan production, flow cytometry, Cibacron Brilliant Red staining (AID 1347148; call rule not given here;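 further: compound exposure lasted three days at 37 degrees C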). As to conditions: Cryptococcus neoformans chitosan, stronger effect = lower value; at 10 µM unless noted. For orientation: A flow cytometer gives signals particle by particle.
The nature of experiment [10]: phospholipid biosynthesis inhibitors in animal cells, primary screen, cell-based, LOPAC library, screen 4 (AID 1347384; call rule not given here). As to conditions: phospholipid biosynthesis inhibition screen, at 10 µM.
Experiment [11] is described as follows: viability rescue of complex I mutant cybrids, primary screen, cell-based, galactose medium, ATP luminescence (AID 1645843;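 active means z-score of at least 1.8 in each of two replicates, scored against plate mean and spread of sample wells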;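 further: positive z means more ATP and so rescue of galactose-driven cybrid death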). Particulars: complex I mutant cybrid cells, 72 h, stronger effect = higher value.
The nature of experiment [12]: growth inhibition of DIPG glioma cells, dose response, cell-based, SU-DIPG-XIII, MIPE5.0, CellTiter-Glo, qHTS (AID 1347064; cut-off not given, nearly all actives have AC50 up to about 23 µM;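 further: cells exposed to compound for 48 hours before the viability read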). As to conditions: SU-DIPG-XIII viability, CellTiter-Glo ATP luminescence.
Experiment [13] can be described thus: SU-DIPG-XXV glioma cell viability, MIPE5.0 library, qHTS (AID 1347068; cut-off not given, nearly all actives have IC50 up to about 30 µM;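 on IC50: cells exposed to compound for 48 hours before viability readout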).
In experiment [14] the target is NAD(+) hydrolase SARM1 (Homo sapiens) (UniProt Q6SZW1). Nature of the experiment: SARM1 TIR NADase inhibitors, cell lysate, NAD-Glo luminescence (AID 1508614;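 active means compound whose remaining NAD level is above about 45 nM, limit read from the data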). As to conditions: SAM-TIR HEK293T lysate NADase, at 1 µM, stronger effect = higher value.
Experiment [15] can be described thus: modifiers of HSF1 nuclear foci, imaging, Selleck Cancer Library (AID 1347162; in the data active means plate-normalised HSF1 focus index below about 0.46). As to conditions: human cells, at 10 µM; SSMD: measured here: HSF1 foci SSMD mean; cell count: measured here: cell number; plate-normalised HSF1 focus index: stronger effect = lower value.
Experiment [16] in a line: ovarian cancer cell viability with rucaparib, profiling panel, oncology-focused library, rucaparib conditional (AID 1508598). As to conditions: patient-derived ovarian cancer cells, CellTiter-Glo viability, 144 h, stronger effect = lower value.
[17] abbreviates: stronger effect = lower value, cell number ratio, induced over uninduced.
Where [18] appears, read: measured here: relative caspase fold change +Dox/-Dox.
The mark [19] stands for this setting: measured here: total cells with miR-34 induction, stronger effect = lower value.
[20] abbreviates: measured here: total cells without miR-34 induction.

Here are results for five compounds from PubChem BioAssay.

“And” between values parts separate entries of the source, which are not always exact repeats. Identical values can stand only once. Results filed as inconclusive are left out. The source made the active and inactive calls.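 How the source made its calls, unless noted: active means normalized viability below 100% at a tested concentration; inactive means the rest.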

NAD(+) hydrolase SARM1 (Homo sapiens), sequence (Q6SZW1 whole entry, looked up): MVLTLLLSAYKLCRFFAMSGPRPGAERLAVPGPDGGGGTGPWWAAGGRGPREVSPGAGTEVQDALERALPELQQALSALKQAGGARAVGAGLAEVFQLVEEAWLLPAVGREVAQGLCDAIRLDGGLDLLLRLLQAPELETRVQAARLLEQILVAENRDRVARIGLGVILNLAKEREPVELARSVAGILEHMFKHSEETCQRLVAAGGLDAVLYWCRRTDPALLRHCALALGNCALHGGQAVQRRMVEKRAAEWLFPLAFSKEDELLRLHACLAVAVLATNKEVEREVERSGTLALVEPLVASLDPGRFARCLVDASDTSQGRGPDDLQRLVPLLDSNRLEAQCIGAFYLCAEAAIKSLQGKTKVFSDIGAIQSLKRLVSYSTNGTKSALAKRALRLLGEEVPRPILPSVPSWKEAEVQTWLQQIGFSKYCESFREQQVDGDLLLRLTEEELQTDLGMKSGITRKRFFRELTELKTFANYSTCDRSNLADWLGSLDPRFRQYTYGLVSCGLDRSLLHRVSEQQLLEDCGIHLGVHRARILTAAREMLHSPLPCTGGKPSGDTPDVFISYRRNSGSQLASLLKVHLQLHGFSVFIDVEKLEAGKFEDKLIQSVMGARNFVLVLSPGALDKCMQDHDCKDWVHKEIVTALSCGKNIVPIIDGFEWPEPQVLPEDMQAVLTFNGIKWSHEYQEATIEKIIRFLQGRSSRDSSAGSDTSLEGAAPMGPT

One may read the inhibition as the change of the read-out against control, counted positive when it falls. In general, AC50 refers to the midpoint of the concentration-response curve, whichever way the signal moves. As to `Cc1ccc(S(=O)(=O)N[C@@H](Cc2ccccc2)C(=O)CCl)cc1`, the period change in [1] was -0.14 h (inactive). The inhibition in [2] is -4% (inactive). Further, the fluorescence ratio (interference) in [3] was 1 (inactive). In addition, the AC50 is 18.7 µM (active) in experiment [4], 18.6 µM (active) in experiment [5], 20.9 µM (active) in experiment [6] and 23.5 µM (active) in experiment [7]. Also, the fold change in experiment [8] (setting [17]) was 1.17 (inactive) and 1.22 (inactive); in experiment [8] (setting [18]), 0.738 and 0.849. Further, the cell count in experiment [8] (setting [19]) was 1870 and 962; in experiment [8] (setting [20]), 1600 and 786. In addition, the fold fluorescence in [9] was 6.27 [at 142.1 µM] (inactive). Moreover, in experiment [10], the compound was called inactive. Further, the z-score in [11] is -1.34 (inactive).

With `C[C@H](Cc1ccc(O)c(O)c1)[C@@H](C)Cc1ccc(O)c(O)c1`, the period change in experiment [1] was 0.005 h (inactive). In [2], the inhibition was -2% (inactive). Also, the fluorescence ratio (interference) in [3] was 1 (inactive). In addition, the AC50 is 16.6 µM (active) in experiment [4], 18.6 µM (active) in [12] and 23.5 µM (active) in experiment [6]. The compound was classed as inactive in experiment [13] and in experiment [10]. For the same compound, the results for the fold change in experiment [8] (setting [17]) and in [8] (setting [18]) were 1.02 (inactive) and 0.821, respectively. Besides, the figures for the cell count in experiment [8] (setting [19]) and in experiment [8] (setting [20]) were 8920 and 8770, respectively. The z-score in experiment [11] is -1.22 (inactive).

For the compound `CO/N=C(/C(=O)N[C@@H]1C(=O)N2C(C(=O)O)=C(CSC(=O)c3ccco3)CS[C@H]12)c1csc(N)n1`, the AC50 in experiment [4] is 23.5 µM (active). The remaining NAD in experiment [14] is 10 nM (inactive).

In the case of `COc1c(Cl)cc2c([nH]c3cnccc32)c1NC(=O)c1cccnc1C`, the AC50 in experiment [4] is 2.96 µM (active).

By IC50 is commonly meant the point on the concentration scale where inhibition reaches its midpoint. Broadly, the viability is a read-out of living cells in per cent, often relative to untreated cells. As for `CN(C)CC[C@H](CSc1ccccc1)Nc1ccc(S(=O)(=O)NC(=O)c2ccc(N3CCN(Cc4ccccc4-c4ccc(Cl)cc4)CC3)cc2)cc1[N+](=O)[O-]`, the AC50 is 7.43 µM (active) in experiment [4], 0.934 µM (active) in experiment [5], 2.35 µM (active) in experiment [6] and 16.6 µM (active) in experiment [7]. Moreover, the IC50 in experiment [13] was 13.2 µM (active). For the same compound, the SSMD in [15] was -3.9. In experiment [15], this compound had a cell count of 6950. Also, in [15], the plate-normalised HSF1 focus index was 0.864 (inactive). In addition, the viability in [16] (at 0.000305 µM, OCI-C5x cells, with rucaparib 10 µM, 100% = cells with rucaparib alone) was 121% (inactive); in experiment [16] (at 0.000305 µM, OCI-C5x cells, without rucaparib), 119% (inactive); in experiment [16] (at 0.000305 µM, OCI-P5x cells, with rucaparib 20 µM, 100% = cells with rucaparib alone), 148% (inactive); in [16] (at 0.000305 µM, OCI-P5x cells, without rucaparib), 108% (inactive); in [16] (at 0.00122 µM, OCI-C5x cells, with rucaparib 10 µM, 100% = cells with rucaparib alone) it was 119% (inactive); in experiment [16] (at 0.00122 µM, OCI-C5x cells, without rucaparib), 124% (inactive). Besides, the viability was 135% (inactive) in experiment [16] (at 0.00122 µM, OCI-P5x cells, with rucaparib 20 µM, 100% = cells with rucaparib alone); 102% (inactive) in [16] (at 0.00122 µM, OCI-P5x cells, without rucaparib); 109% (inactive) in [16] (at 0.00488 µM, OCI-C5x cells, with rucaparib 10 µM, 100% = cells with rucaparib alone); 114% (inactive) in experiment [16] (at 0.00488 µM, OCI-C5x cells, without rucaparib); 141% (inactive) in experiment [16] (at 0.00488 µM, OCI-P5x cells, with rucaparib 20 µM, 100% = cells with rucaparib alone); 108% (inactive) in experiment [16] (at 0.00488 µM, OCI-P5x cells, without rucaparib). Further, the viability was 85.3% (active) in [16] (at 0.0195 µM, OCI-C5x cells, with rucaparib 10 µM, 100% = cells with rucaparib alone); 114% (inactive) in experiment [16] (at 0.0195 µM, OCI-C5x cells, without rucaparib); 140% (inactive) in [16] (at 0.0195 µM, OCI-P5x cells, with rucaparib 20 µM, 100% = cells with rucaparib alone); 101% (inactive) in experiment [16] (at 0.0195 µM, OCI-P5x cells, without rucaparib); 79.6% (active) in experiment [16] (at 0.0781 µM, OCI-C5x cells, with rucaparib 10 µM, 100% = cells with rucaparib alone); 103% (inactive) in experiment [16] (at 0.0781 µM, OCI-C5x cells, without rucaparib). Besides, the viability was 135% (inactive) in experiment [16] (at 0.0781 µM, OCI-P5x cells, with rucaparib 20 µM, 100% = cells with rucaparib alone); 99.6% (active) in experiment [16] (at 0.0781 µM, OCI-P5x cells, without rucaparib); 69% (active) in experiment [16] (at 0.313 µM, OCI-C5x cells, with rucaparib 10 µM, 100% = cells with rucaparib alone); 46.2% (active) in experiment [16] (at 0.313 µM, OCI-C5x cells, without rucaparib); 121% (inactive) in [16] (at 0.313 µM, OCI-P5x cells, with rucaparib 20 µM, 100% = cells with rucaparib alone); 96.5% (active) in experiment [16] (at 0.313 µM, OCI-P5x cells, without rucaparib). Further, the viability was 62.2% (active) in experiment [16] (at 1.25 µM, OCI-C5x cells, with rucaparib 10 µM, 100% = cells with rucaparib alone); 91.3% (active) in experiment [16] (at 1.25 µM, OCI-C5x cells, without rucaparib); 130% (inactive) in experiment [16] (at 1.25 µM, OCI-P5x cells, with rucaparib 20 µM, 100% = cells with rucaparib alone); 91.4% (active) in experiment [16] (at 1.25 µM, OCI-P5x cells, without rucaparib); 7.96% (active) in experiment [16] (at 5 µM, OCI-C5x cells, with rucaparib 10 µM, 100% = cells with rucaparib alone); 22.6% (active) in experiment [16] (at 5 µM, OCI-C5x cells, without rucaparib). Also, the viability in experiment [16] (at 5 µM, OCI-P5x cells, with rucaparib 20 µM, 100% = cells with rucaparib alone) is 9.56% (active); in [16] (at 5 µM, OCI-P5x cells, without rucaparib), 75.3% (active).
